Reference: PubChem BioAssay (EPA / NIEHS)
Where “and” joins values, the source holds several entries; their conditions need not be identical. Identical values can stand only once. A structure can be active in one record and inactive in another. Calls of active or inactive are those of the source. Rule for the calls: active = hit-call score of the fitted dose curve at least 0.9, where 1 is the maximum; inactive = score below 0.9.

How the values were obtained:
[1] = BSK_3C_SRB: Viability Assessment in the BioMAP Diversity Plus: 3C Assay (AID 2283023); details: primary human endothelial cells (HUVEC);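 note: fitted both ways against DMSO so a hit may be signal rise or drop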
Procedure, shortened: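 Overt cytotoxicity is gauged in parallel confluent HUVEC cultures by SRB total-protein staining at the time of biomarker measurement, 24 h after dosing. Gain or loss of signal is fitted versus DMSO.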

[2] = read-out: Matrix Metallopeptidase 1 (MMP1), MMP1 (gene 4312); experiment: BSK_BE3C_MMP1: BioMAP Diversity Plus: BE3C Assay for Matrix Metallopeptidase 1 (MMP1) Biomarker Activity (AID 2283024); details: primary human bronchial epithelial cells; actives raise or lower the signal
Procedure, shortened: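 ELISA measurement of MMP-1 after 24 h compound exposure of primary human bronchial epithelial cells. Changes in either direction fitted relative to DMSO; parallel SRB staining checked overt cytotoxicity.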

[3] = read-out: Pselectin, SELP (gene 6403); experiment: BSK_4H_Pselectin: BioMAP Diversity Plus: 4H Assay for Pselectin Biomarker Activity (AID 2283026); details: primary human endothelial cells (HUVEC); actives raise or lower the signal
Procedure, shortened: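 ELISA of surface P-selectin on HUVEC, 24 h after dosing, with parallel SRB staining (0.1% after 10% TCA fixation, 560 nm) for overt cytotoxicity. Activity fitted in both directions relative to DMSO.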

[4] = BSK_BE3C_SRB: Viability Assessment in the BioMAP Diversity Plus: BE3C Assay (AID 2283028); details: primary human bronchial epithelial cells;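 for AC50: fitted both ways so AC50 may mark signal gain or loss versus DMSO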
Procedure, shortened: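 SRB total-protein staining (0.1%, after TCA fixation) of chemically dosed human bronchial epithelial primary cells at 24 h; DMSO serves as the negative control for bidirectional curve fitting.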

[5] = read-out: Thrombomodulin, THBD (gene 7056); experiment: BSK_3C_Thrombomodulin: BioMAP Diversity Plus: 3C Assay for Thrombomodulin Biomarker Activity (AID 2283029); details: primary human endothelial cells (HUVEC); actives raise or lower the signal
Procedure, shortened: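 ELISA measurement of thrombomodulin on HUVEC surface 24 h after chemical dosing; activity fitted in both directions relative to DMSO vehicle.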

[6] = read-out: Urokinase-type plasminogen activator receptor (uPAR), PLAUR (gene 5329); experiment: BSK_4H_uPAR: BioMAP Diversity Plus: 4H Assay for Urokinase-type plasminogen activator receptor (uPAR) Biomarker Activity (AID 2283030); details: primary human endothelial cells (HUVEC); actives raise or lower the signal
Procedure, shortened: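 Endpoint derived via bidirectional curve fitting against DMSO baseline; readout was ELISA detection of uPAR on umbilical vein endothelial cells at 24 h post-treatment, with SRB-stained parallel cultures assessing cytotoxicity.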

[7] = read-out: Vascular endothelial growth factor receptor 2 (Homo sapiens) (UniProt P35968); experiment: BSK_4H_VEGFRII: BioMAP Diversity Plus: 4H Assay for Vascular endothelial growth factor receptor 2 (VEGFR2) Biomarker Activity (AID 2283031); details: primary human endothelial cells (HUVEC); actives raise or lower the signal;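 for AC50: cell-surface VEGFR2 protein level quantified by ELISA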
Procedure, shortened: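 In this multiplexed HUVEC system, biomarker ELISA was performed after 24 h chemical exposure. Parallel SRB staining (TCA fixation, 560 nm) tracked cytotoxicity; DMSO served as baseline.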

[8] = read-out: Human Leukocyte Antigen - DR isotype (HLADR), HLA-DRA (gene 3122); experiment: BSK_BE3C_HLADR: BioMAP Diversity Plus: BE3C Assay for Human Leukocyte Antigen - DR isotype (HLADR) Biomarker Activity (AID 2283032); details: primary human bronchial epithelial cells; actives raise or lower the signal
Procedure, shortened: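 Cell-surface HLA-DR ELISA readout at 24 h after dosing in the BE3C primary human lung bronchial epithelial system; gain or loss of signal against DMSO, with parallel sulforhodamine B staining of total protein for overt cytotoxicity.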

[9] = read-out: Vascular cell adhesion molecule 1 (VCAM1), VCAM1 (gene 7412); experiment: BSK_4H_VCAM1: BioMAP Diversity Plus: 4H Assay for Vascular cell adhesion molecule 1 (VCAM1) Biomarker Activity (AID 2283033); details: primary human endothelial cells (HUVEC); actives raise or lower the signal
Procedure, shortened: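 VCAM-1 ELISA read 24 h after chemical dosing of HUVEC in the BioMAP 4H system, with gain or loss of signal fitted relative to DMSO. Parallel SRB staining (560 nm) checked overt cytotoxicity.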

[10] = read-out: Interferon-gamma inducible Protein 10 (IP10), CXCL10 (gene 3627); experiment: BSK_BE3C_IP10: BioMAP Diversity Plus: BE3C Assay for Interferon-gamma inducible Protein 10 (IP10) Biomarker Activity (AID 2283034); details: primary human bronchial epithelial cells; actives raise or lower the signal
Procedure, shortened: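 IP-10 quantified by ELISA in human primary bronchial epithelial cell cultures at 24 hours post-dosing. Gain or loss of signal fitted relative to DMSO; parallel SRB staining assessed overt cytotoxicity.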

[11] = read-out: Monokine induced gamma interferon (MIG), CXCL9 (gene 4283); experiment: BSK_BE3C_MIG: BioMAP Diversity Plus: BE3C Assay for Monokine induced gamma interferon (MIG) Biomarker Activity (AID 2283035); details: primary human bronchial epithelial cells; actives raise or lower the signal
Procedure, shortened: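 Dose cells (human primary bronchial epithelial), incubate 24 h, quantify MIG by ELISA, then fit concentration–response in both directions relative to DMSO control.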

[12] = read-out: Urokinase-type plasminogen activator receptor (uPAR), PLAUR (gene 5329); experiment: BSK_BE3C_uPAR: BioMAP Diversity Plus: BE3C Assay for Urokinase-type plasminogen activator receptor (uPAR) Biomarker Activity (AID 2283039); details: primary human bronchial epithelial cells; actives raise or lower the signal
Procedure, shortened: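 uPAR levels were measured by ELISA after 24 h compound treatment of primary human bronchial epithelial cells, fitted in both directions relative to DMSO. Parallel SRB staining served as the cytotoxicity read-out.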

[13] = read-out: Interleukin-6 (IL6), IL6 (gene 3569); experiment: BSK_CASM3C_IL6: BioMAP Diversity Plus: CASM3C Assay for Interleukin-6 (IL6) Biomarker Activity for (AID 2283040); details: primary human coronary artery smooth muscle cells; actives raise or lower the signal
[14] = read-out: Interleukin-8 (IL8), CXCL8 (gene 3576); experiment: BSK_CASM3C_IL8: BioMAP Diversity Plus: CASM3C Assay for Interleukin-8 (IL8) Biomarker Activity (AID 2283042); details: primary human coronary artery smooth muscle cells; actives raise or lower the signal;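 note: IL-8 protein level quantified by ELISA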
[15] = read-out: Human Leukocyte Antigen - DR isotype (HLADR), HLA-DRA (gene 3122); experiment: BSK_CASM3C_HLADR: BioMAP Diversity Plus: CASM3C Assay for Human Leukocyte Antigen - DR isotype (HLADR) Biomarker Activity (AID 2283043); details: primary human coronary artery smooth muscle cells; actives raise or lower the signal;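 note: cell-surface HLA-DR protein level quantified by ELISA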
[16] = read-out: Macrophage colony-stimulating factor (MCSF), CSF1 (gene 1435); experiment: BSK_CASM3C_MCSF: BioMAP Diversity Plus: CASM3C Assay for Macrophage colony-stimulating factor (MCSF) Biomarker Activity (AID 2283044); details: primary human coronary artery smooth muscle cells; actives raise or lower the signal;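 note: M-CSF protein amount quantified by ELISA after 24 h exposure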
[17] = read-out: Low-density lipoprotein receptor (LDLR), LDLR (gene 3949); experiment: BSK_CASM3C_LDLR: BioMAP Diversity Plus: CASM3C Assay for Low-density lipoprotein receptor (LDLR) Biomarker Activity (AID 2283045); details: primary human coronary artery smooth muscle cells; actives raise or lower the signal;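 note: LDLR protein level on the cell surface quantified by ELISA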
[18] = read-out: Monocyte Chemoattractant Protein-1 (MCP1), CCL2 (gene 6347); experiment: BSK_CASM3C_MCP1: BioMAP Diversity Plus: CASM3C Assay for Monocyte Chemoattractant Protein-1 (MCP1) Biomarker Activity (AID 2283046); details: primary human coronary artery smooth muscle cells; actives raise or lower the signal;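 note: MCP-1 level quantified by ELISA 24 h after dosing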
[19] = BSK_3C_Vis: BioMAP Diversity Plus: 3C Assay for Morphology Visualization (AID 2283025); details: primary human endothelial cells (HUVEC);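 note: fitted both ways so gain or loss versus DMSO counts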;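 for AC50: light microscopy image of cell morphology used as background control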
Procedure, shortened: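 Light-microscopy visualization of HUVEC cultures at 24 h post-treatment, with DMSO as baseline for bidirectional fitting.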

[20] = read-out: Transforming growth factor beta 1 (TGFb1), TGFB1 (gene 7040); experiment: BSK_BE3C_TGFb1: BioMAP Diversity Plus: BE3C Assay for Transforming growth factor beta 1 (TGFb1) Biomarker Activity (AID 2283036); details: primary human bronchial epithelial cells; actives raise or lower the signal
Procedure, shortened: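 ELISA readout of TGF-b1 from human lung bronchial epithelial primary cells, taken 24 h post-treatment. Gain or loss of signal fitted relative to DMSO baseline, with parallel SRB staining for overt cytotoxicity.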

Measured: AC50

O=C(c1ccc(O)cc1)c1ccc(O)cc1O
active: [2] 12.9 µM | [6] 9.72 µM | [8] 20 µM
inactive: [1] | [2] | [3] | [4] | [5] | [6] | [7] | [8] | [9] | [10] | [11] | [12] | [13] | [14] | [15] | [16] | [17] | [18]

CCO[Si](C)(OCC)OCC
inactive: [1] | [2] | [3] | [4] | [5] | [6] | [7] | [8] | [9] | [10] | [11] | [12] | [13] | [14] | [15] | [16] | [17] | [18]

Nc1ccc(N)c(Cl)c1
active: [1] 28.6 µM and 30.6 µM | [2] 150 nM and 1.5 µM | [3] 6.21 µM and 3.97 µM | [7] 10.2 µM | [9] 20 µM and 19.6 µM | [12] 11.1 µM and 4.19 µM | [16] 8.11 µM and 1.83 µM
inactive: [4] | [5] | [6] | [7] | [8] | [10] | [11] | [13] | [14] | [15] | [17] | [18]

c1ccc2c(c1)ccc1cc3c(ccc4ccccc43)cc12
active: [2] 0.015 µM | [19] 35.7 µM | [6] 0.267 µM
inactive: [1] | [19] | [3] | [4] | [5] | [6] | [7] | [8] | [9] | [10] | [11] | [20] | [12] | [13] | [14] | [15] | [16] | [17] | [18]

CCOc1nc(F)cc2nc(S(=O)(=O)Nc3c(Cl)cccc3C(=O)OC)nn12
inactive: [1] | [2] | [19] | [3] | [4] | [5] | [6] | [7] | [8] | [9] | [10] | [11] | [20] | [12] | [13] | [14] | [15] | [16] | [17] | [18]

CO[Si](OC)(OC)c1ccccc1
inactive: [1] | [2] | [3] | [4] | [5] | [6] | [7] | [8] | [9] | [10] | [11] | [12] | [13] | [14] | [15] | [16] | [17] | [18]
active: [15] 3.86 µM

COc1ccc2nc(N)sc2c1
inactive: [1] | [2] | [19] | [3] | [4] | [5] | [6] | [7] | [8] | [9] | [10] | [11] | [20] | [12] | [13] | [14] | [15] | [16] | [17] | [18]

O=c1c2ccccc2oc2ccccc12
active: [2] 0.139 µM
inactive: [1] | [19] | [3] | [4] | [5] | [6] | [7] | [8] | [9] | [10] | [11] | [20] | [12] | [13] | [14] | [15] | [16] | [17] | [18]

CCCCC(CC)COCC1CO1 (stereo unspecified)
inactive: [1] | [2] | [3] | [4] | [5] | [6] | [7] | [8] | [9] | [10] | [11] | [12] | [13] | [14] | [15] | [16] | [17] | [18]

CCCCCCCCCCCCCCCC[N+](C)(C)CC
inactive: [6]
active: [1] 697 nM | [2] 3.2 µM | [19] 0.533 µM | [3] 6.2 µM | [4] 5.12 µM | [5] 2.35 µM | [8] 2.28 µM | [9] 1.9 µM | [10] 2.19 µM | [11] 9.57 µM | [20] 0.599 µM | [12] 2.08 µM | [13] 4.5 µM | [14] 5.98 µM | [15] 2.97 µM | [16] 1.93 µM | [17] 2.94 µM | [18] 3.54 µM

C/C=C\C/C=C/CCCCCCCCOC(C)=O
inactive: [1] | [2] | [19] | [4] | [5] | [6] | [7] | [11] | [20] | [12] | [13] | [14] | [17] | [18]
active: [3] 20 µM | [8] 25.7 µM | [9] 29.3 µM | [10] 20 µM | [15] 20 µM | [16] 20 µM

O=Nc1ccc(O)cc1
inactive: [1] | [2] | [19] | [3] | [4] | [5] | [6] | [7] | [8] | [9] | [10] | [11] | [20] | [12] | [13] | [14] | [15] | [16] | [17] | [18]

C#CC1(O)CC[C@H]2[C@@H]3CCC4=CCCC[C@@H]4[C@H]3CC[C@@]21C (stereo partly specified)
active: [1] 6900 nM | [2] 36.4 µM | [19] 8.8 µM | [3] 11.4 µM | [4] 29.9 µM | [5] 12 µM | [6] 20 µM | [8] 33.3 µM | [9] 15.1 µM | [10] 34.8 µM | [11] 36 µM | [12] 20 µM | [13] 6.06 µM | [14] 32.8 µM | [15] 34.8 µM | [16] 20 µM | [18] 32.1 µM
inactive: [7] | [20] | [17]

C=CCOCC(O)CCl (stereo unspecified)
inactive: [1] | [2] | [19] | [3] | [4] | [5] | [6] | [7] | [8] | [9] | [10] | [11] | [20] | [12] | [13] | [14] | [15] | [16] | [17] | [18]
